Screening results: PubChem, National Center for Advancing Translational Sciences (NCATS)
Rows were chosen to be rich in hits. Some 20% of all compounds tested hit in one or more screens of this group.
CHX counter: Cycloheximide Counterscreen for Small Molecule Inhibitors of Shiga Toxin; cell reporter, cycloheximide protein synthesis inhibition counterscreen; max response, %; 12% of 300,000 active; AID 2314, 2010; in the data active means max response mostly above about 13%, no sharp cut-off; inactive means mostly below about 14%; further: read at 38.3 µM for the half of the compounds with a filed dose
Shiga toxin inh: A qHTS for Small Molecule Inhibitors of Shiga Toxin; Vero cells, Shiga toxin protein synthesis inhibition reporter; inhibition, % at 38.7 µM; 9.2% of 290,000 active; AID 2315, 2010; in the data active means inhibition mostly above about 28%, no sharp cut-off; inactive means mostly below about 43%
Pf growth 96h: Primary qHTS for delayed death inhibitors of the malarial parasite plastid, 96 hour incubation; P. falciparum luciferase reporter growth, 96 h; Potency, µM (series often up to 28.7 µM), hits mostly inhibitors; 6.9% of 320,000 active; AID 504834, 2011
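Plates of compound plus infected erythrocytes (2% hematocrit, 0.05% parasitemia final) incubate 96 hours, 37 C, 5% CO2. Detection reagent added; reduced luminescence from the parasites' luciferase reporter flags inhibition.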
HCMV inh: qHTS Assay for inhibitors of the human cytomegalovirus (HCMV) | HFF cells, HCMV-luciferase reporter, 72 h; hits give low values | activity change, negative = inhibition, % at 57.5 µM | 4.5% of 410,000 active; in the data active means activity change below about -60%; inconclusive means no clear call, values can overlap the other calls; inactive means above about -39%
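Luciferase read-out from HCMV-luciferase-infected HFFs (MOI 1 PFU/cell) 72 h post infection at 37C; compounds added after 16 h cell attachment; activity normalized between buffer-only basal and Salinomycin (10uM) inhibitor controls.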
Pf growth 48h: Primary qHTS for delayed death inhibitors of the malarial parasite plastid, 48 hour incubation. P. falciparum luciferase growth in erythrocytes, 48 h. Potency, µM (doses to about 28.7 µM), actives largely listed as inhibitors. 5.9% of 310,000 active
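Parasite viability was followed by luminescence of a genomically integrated firefly luciferase. Cultures held 0.1% parasitemia at 2% hematocrit (final), incubated under 5% CO2 at 37 C.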
A number is an active result; . = inactive; ? = inconclusive; / = not tested or not shown; + = active, no number; [ ] = remark or other dose. Unless noted, the call rests on the fitted dose curve; in most records, active means well fitted inhibition curve with a large enough effect; inconclusive means small, poorly fitted or top-dose-only effect, or another doubt; inactive means no such curve, though single readings can be large or run the other way.

SMILES	CHX counter	Shiga toxin inh	Pf growth 96h	HCMV inh	Pf growth 48h
CC(C)CN(CCCNC(=O)CN1N=C(c2ccccc2)CCC1=O)CC(C)C	/	/	/	.	/
CN(C)S(=O)(=O)c1cccc(-c2nnc(SCC(=O)NCCCCCC(=O)O)n2-c2ccc(F)cc2)c1	.	32	.[5.75 µM]	.	.
COCCCn1c(=S)[nH]c2c(sc3ccccc32)c1=O	29	.	10µM	.	.
Cc1ccc(C2C3=C(CC(C)(C)CC3=O)N(CCN3CCOCC3)C3=C2C(=O)CC(C)(C)C3)cc1	.	.	?	.	11.7µM
S=C(Cc1ccc(-c2ccccc2)cc1)N1CCOCC1	/	/	/	.	/
Cc1cc([N+](=O)[O-])ccc1NC(=O)CSc1nncn1-c1ccccn1	.	.	.	.	.
CCOc1ccccc1NC(=O)CCc1c(C)nn(-c2ccc(N3CCCCC3)nn2)c1C	.	.	?	.	?
O=C(c1ccc(Cl)cc1)N(Cc1ccco1)Cc1ccco1	/	/	/	.	/
CC[C@@]1(O)C[C@H](O[C@H]2C[C@@H](N(C)C)[C@@H](O[C@H]3C[C@@H](O)[C@@H](O[C@H]4CCC(=O)[C@@H](C)O4)[C@@H](C)O3)[C@@H](C)O2)c2c(cc3c(c2O)C(=O)c2c(O)cccc2C3=O)[C@H]1C(=O)OC	/	/	0.0601µM	/	0.0849µM
Cc1cc2c(cc1S(=O)(=O)N1CCOCC1)NC(=O)CO2	.	.	.	?	.
COc1c(C(=O)Nc2ccc(Br)cn2)ccc2ccccc12	25.7	76.5	.	.	.[0.00184 µM]
CCCCc1ccc(NC(=S)Nc2cccnc2)cc1	.	.	.	.	.
O=C(Nc1cccc(S(=O)(=O)N2CCOCC2)c1)c1cn(-c2ccccc2)nc1-c1ccccc1	.	.	10.4µM	-64.2	.
Cc1ccc(C)c(N(C(=O)CNC(=O)c2ccco2)C(C(=O)NCC2CCCO2)c2ccccc2)c1 (stereo not given)	.	.	.	?	.
COc1ccc(-c2c(C3C4C=CCCC4(C)C(=O)N3Cc3ccccc3)ccc3ccccc23)cc1 (stereo not given)	102.8	+	/	/	/
COC(=O)c1c(-c2cccs2)csc1NC(=O)c1cccnc1	37.4	60.1	.	.	.
Cc1cscc1NC(=O)/C=C/C(=O)O	.	.	?	.	.
CCOc1nc(-c2ccccc2)ccc1-c1noc(COc2ccccc2)n1	.	.	.	.	?
COC(=O)C(Cc1c[nH]c2ccccc12)N1CCS(=O)(=O)CC1 (stereo not given)	.	.	.	.	.
Cc1noc(C)c1S(=O)(=O)N(CC(=O)Nc1ccc(F)cc1F)c1ccc(C(C)C)cc1	/	/	/	.	/
CN(C)S(=O)(=O)c1ccc(C(=O)OCC(=O)NCc2ccco2)cc1	.	.	.	.	.
N=c1c(C(=O)NCCN2CCOCC2)cc2c(=O)n3ccccc3nc2n1CCc1ccccc1	.	.	3.3µM	.	3.3µM
CCCCOC(=O)NC1CCc2cc(OC)c(OC)c(OC)c2-c2ccc(SC)c(=O)cc21 (stereo not given)	/	/	/	-79.8	/
Cc1ccc(SCC(Cc2ccccc2)N2CCN(CC(C)C)CCC2=O)cc1 (stereo not given)	.	50	/	/	/
CC(C)(C)NC(=O)C1c2ccccc2OCC(=O)N1Cc1cccnc1 (stereo not given)	/	/	/	.	/
SMILES	CHX counter	Shiga toxin inh	Pf growth 96h	HCMV inh	Pf growth 48h
O=C1/C(=C\c2cccnc2)CCc2ccccc21	29.4	.	.	?	.
CCN(CCn1cccn1)C(=O)c1ccc(OC2CCN(C(=O)CCOC)CC2)cc1	/	/	/	.	/
CCCC(=O)Nc1sc2c(c1C#N)CC(C)(C)NC2(C)C	.	.	2.08µM	.	.
CC(C(=O)NC(=O)NC1CCCCC1)N1CCN(C(c2ccccc2)c2ccccc2)CC1 (stereo not given)	.	.	/	.	?
CCN(CC)Cc1c(O)ccc2c(=O)c(-c3ccc(Cl)cc3)coc12	.	.	.	.	?
O=C(O)C1CN(C(=O)c2cccc(Br)c2)C1	.	.	.	.	.
COc1ccc(Cl)cc1NC(=O)N1CCN(c2ccccc2OC)CC1	.	.	?	.	6.6µM
COc1ccccc1C(=O)Nc1ccc2nc3n(c(=O)c2c1)CCCC3	.	.	0.52µM	?	?
O=C(CCCc1ccccc1)Nc1ccccc1[N+](=O)[O-]	37	27	.	.	.
O=C1C(SCCO)=C(SCCO)C(=O)c2ccccc21	/	/	?	-95	?
O=C(Cn1c(-c2cccs2)cc2ccccc21)N1CCN(c2ccc(Cl)cc2)CC1	/	/	/	.	/
Cc1ccccc1N1C(=O)NC(=O)/C(=C/c2ccc(N3CCOCC3)o2)C1=O	.	.	.	.	.
Cc1nonc1NC(=O)CSc1nc2ccccc2o1	.	.	.	.	13µM
CC1(C)OC2OC(COC(=O)c3ccccc3)C3OC(C)(C)OC3C2O1 (stereo not given)	30.7	.	?	.	.
CCOC(=O)C1=CCC2c3c(c4ccccc4n3C)C(=O)C1N2C(=O)OC(C)(C)C (stereo not given)	/	/	?	.	8.28µM
Cc1ccc(NC(=O)c2cc(CC(C)C)nc3ccccc23)cc1	.	.	.	-69.8	.
COc1ccc(-c2csc3ncnc(N4CCN(c5ccccc5)CC4)c23)cc1	.	.	?	.	?
O=C(Nc1ccc2c(c1)OCO2)c1cc(-c2ccc(Br)cc2)on1	/	/	/	.	/
COc1cccc(/C(C)=N/NC(=O)c2ccc(N(C)C)cc2)c1	33	69	.	.	.
CC(C)(C)c1ccc(C(=O)Nc2ccccc2C(=O)OCc2cc(=O)n3ccsc3n2)cc1	/	/	/	.	/
CCCn1c(=S)[nH]c2cc(C(=O)N3CCN(C4CCCCC4)CC3)ccc2c1=O	.	.	10µM	.	.
COc1ccc(-n2c(O)c(/C=N/n3cnnc3)c3ccccc3c2=O)cc1	.	.	.	.	.
O=C1NC(=O)C(CCc2ccncc2)(CCc2ccccn2)C(=O)N1c1ccc(Br)cc1 (stereo not given)	.	.	.	.	?
Cc1cc(C(=O)OCC(=O)Nc2nc(-c3ccccc3)cs2)c(C)o1	.	.	.	-101	/
CCCn1c(SCC(=O)c2ccc3c(c2)OCCO3)n[nH]c1=O	30	62	?	.	.
O=C(CSc1nnc(-c2ccccn2)o1)Nc1cccc(Cl)c1	.	.	.	.	.
CCCc1nc2ccc(NC(C)=O)cc2c(=O)n1Cc1ccc(Cl)cc1	43	90	.	.	.
c1coc(CN(Cc2ccco2)c2ncnc3c2oc2ccccc23)c1	19	.	?	/	?
O=C(N/N=C/c1ccco1)c1cc(C2CC2)nc2ccccc12	.	.	.	.	.
